The text below walks through data of the supplement of paper PMC7858590.

Molecules are shown by their SMILES. Where “and” joins values, the source holds several entries; their conditions need not be identical. Equal entries are not always repeated. ± gives the standard deviation of the averaged measurements.

One test concerns human monocyte-derived macrophages (polarized). As to the kind of experiment: cell shape (eccentricity) Z-score vs DMSO control; higher = more elongated, M2-like morphology. The conditions noted are these: 5 µM; 24 h; macrophage state: M1-polarized (IFNg + TNFa), cytokines present during treatment. On the procedure: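 Primary-screen hits were rescreened on polarized hMDMs with the differentiating cytokines (IL-4 + IL-13 or IFNg + TNFa) kept in the medium during treatment with compound at 5 uM for 24 h. The eccentricity Z-score vs DMSO wells is averaged over experiments.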
Consider `Cc1onc(-c2ccccc2Cl)c1C(=O)N[C@@H]1C(=O)N2[C@@H]1SC(C)(C)[C@@H]2C(=O)O`, for which the “cell shape (Z-score)” value is -5.49. With `[O-][NH2+]c1ccc(O)c2ncccc12`, the “cell shape (Z-score)” value was -6.06. `Cc1c(-c2ccnc(Nc3ccc(N4CCNCC4)cc3)n2)sc(=O)n1C`: the “cell shape (Z-score)” value amounted to 7.79. For the compound `Cc1c(NC(=O)c2cccnc2)c(=O)n(-c2ccccc2)n1C`, the “cell shape (Z-score)” value stood at 1.43.

As to `CC1(C)CCC(C)(C)c2cc(C(=O)Nc3ccc(C(=O)O)cc3)ccc21`, the “cell shape (Z-score)” value was -9.74. `O=C(CCCCCCC(=O)Nc1ccccc1)NO`: the “cell shape (Z-score)” value was -0.801. On the same count and under the same terms, as for `CN(C)C(=O)n1nnnc1Cc1ccc(-c2ccccc2)cc1`, the figure is 10.3; as for `CCCCCCCCCCC(C)(C)C(=O)Nc1c(OC)cc(OC)cc1OC`, -3.18; as for `O=c1ncccn1[C@@H]1O[C@H](CO)[C@@H](O)[C@H]1O`, -0.513.

For the compound `Clc1ccc(C2(c3ccc(-c4cn[nH]c4)cc3)CCNCC2)cc1`, the “cell shape (Z-score)” value came out at 24.9. In the case of `O=C(/C=C/c1cccc(S(=O)(=O)Nc2ccccc2)c1)NO`, the “cell shape (Z-score)” value was -3.19. On to `Cc1[nH]c2ccccc2c1CCNCc1ccc(/C=C/C(=O)NO)cc1`, for which the “cell shape (Z-score)” value stood at 6.17.

With `Cn1cc(C2=C(c3cn(CCCSC(=N)N)c4ccccc34)C(=O)NC2=O)c2ccccc21`, the “cell shape (Z-score)” value came out at 17.6.

As for `CCN(CC)C(=S)SSC(=S)N(CC)CC`, the “cell shape (Z-score)” value was -3.98. The same measure, in the same setting: the result for `O=S(=O)(c1cccc2cnccc12)N1CCCNCC1` reads -0.217; that for `O=C(NCCN1CCCCC1)c1ccc(I)cc1`, 6.46; that for `Nc1nc(Nc2ccc3c(c2)CCC(N2CCCC2)CC3)nn1-c1cc2c(nn1)-c1ccccc1CCC2` (stereo not given), -4.94.

Take `Nc1nc2c(ncn2COCCO)c(=O)[nH]1`: the “cell shape (Z-score)” value is -5.79. `CC1(C)CCC(c2ccc(Cl)cc2)=C(CN2CCN(c3ccc(C(=O)NS(=O)(=O)c4ccc(N[C@H](CCN5CCOCC5)CSc5ccccc5)c(S(=O)(=O)C(F)(F)F)c4)cc3)CC2)C1`: the “cell shape (Z-score)” value is 4.31. Still for that read-out and setting: as for `CC1=C(/C=C/C(C)=C/C=C/C(C)=C/CO)C(C)(C)CCC1`, the figure is 7.5.

Take `c1ccc(-c2[nH]ncc2-c2ccnc3ccccc23)nc1`: the “cell shape (Z-score)” value was 2.26. With `CC[C@]1(O)C[C@@H]2CN(CCc3c([nH]c4ccccc34)[C@@](C(=O)OC)(c3cc4c(cc3OC)N(C)[C@H]3[C@@](O)(C(=O)OC)[C@H](OC(C)=O)[C@]5(CC)C=CCN6CC[C@]43[C@@H]65)C2)C1`, the “cell shape (Z-score)” value was 6.51. Take `CCc1cnn2c(NCc3ccc[n+]([O-])c3)cc(N3CCCC[C@H]3CCO)nc12`: the “cell shape (Z-score)” value is 8. On the same count and under the same terms, the result for `COc1cccc2c1C(=O)c1c(O)c3c(c(O)c1C2=O)C[C@@](O)(C(C)=O)C[C@@H]3O[C@H]1C[C@H](N)[C@H](O)[C@H](C)O1` reads 8.83.

The test is the same for the next values; noted with them: 5 µM; 24 h; macrophage state: M2-polarized (IL-4 + IL-13), cytokines present during treatment.
With `Cc1cc(C(C)(C)CC(C)(C)C)ccc1OCCOCC[N+](C)(C)Cc1ccccc1`, the “cell shape (Z-score)” value was -3.9. On the same count and under the same terms, the result for `CCCS(=O)(=O)Nc1ccc(F)c(C(=O)c2c[nH]c3ncc(-c4ccc(Cl)cc4)cc23)c1F` [Vemurafenib] reads -1.16.

For the compound `COc1ccc(/C=C/C(=O)O)cc1OC`, the “cell shape (Z-score)” value worked out at 1.19.

Turning to `CC(=O)O[C@H]1C(=O)[C@@]2(C)[C@H]([C@H](OC(=O)c3ccccc3)[C@]3(O)C[C@H](OC(=O)[C@H](O)[C@@H](NC(=O)c4ccccc4)c4ccccc4)C(C)=C1C3(C)C)[C@]1(OC(C)=O)CO[C@@H]1C[C@@H]2O`, the “cell shape (Z-score)” value is -14.3 and -18.7. On the same count and under the same terms, the result for `CC(=O)Oc1cc2c(c(C)c1OC(C)=O)CC=C1[C@@]2(C)CC[C@@]2(C)C3C[C@](C)(C(=O)O)CC[C@]3(C)CC[C@]12C` (stereo not given in full) reads -0.297; that for `C[C@@]12C[C@]3(O)O[C@H](O1)C1(COC(=O)c4ccccc4)[C@H]3C[C@@]12O[C@@H]1O[C@H](COC(=O)c2ccccc2)[C@@H](O)[C@H](O)[C@H]1O`, -2.92; that for `OCc1ccc(-c2ccc(-c3ccc(CO)s3)o2)s1`, -20.9. Same read-out and setting: as for `CN1[C@@H](CC(=O)c2ccccc2)CCC[C@H]1C[C@H](O)c1ccccc1`, the figure is 4.11; as for `CN[C@H]1CC[C@@H](c2ccc(Cl)c(Cl)c2)c2ccccc21`, -4.29; as for `COc1ccc(S(=O)(=O)N(C(C)=O)c2ccccc2/C=C/c2cc[n+]([O-])cc2)cc1`, -2.29. Regarding `CC1=CC[C@@]2(C)CC[C@@](O)(C(C)C)[C@@H]2[C@@H](O)C1`, the “cell shape (Z-score)” value was -2.34 ± 1.2. The same measure, in the same setting: as for `CC(C)C1C2CCC(C2)C1N` (stereo not given), the figure is -1.17. Same read-out and setting: as for `O=C(Nc1ccc([N+](=O)[O-])cc1Cl)c1cc(Cl)ccc1O`, the figure is -8.05. Same read-out and setting: as for `CC(CCCCC(=O)Nc1ccc(C(F)(F)F)cc1)NCCc1cnc[nH]1` (stereo not given), the figure is -6.34; as for `CN1c2cc3c(cc2N=C(c2ccc(C(=O)O)cc2)c2ccccc21)C(C)(C)CCC3(C)C`, -8.56; as for `O=C1c2ccccc2C(Cc2ccnc(F)c2)(Cc2ccnc(F)c2)c2ccccc21`, 1.79.
